Values joined by “and” are separate entries in the source; they are usually repeats but may differ in a detail not shown here. Equal entries are not always repeated. About 18,000 (5.8%) of roughly 310,000 compounds were called active. Entries that show only a call come without a potency. Roughly 22% stayed inconclusive and do not appear here. This excerpt belongs to a sample that is enriched for actives. Values without a mark were called inactive. Calls come from the whole dose curve; as a rule, active = well fitted inhibition curve with a large enough effect; inconclusive = small, poorly fitted or top-dose-only effect, or another doubt; inactive = no such curve, though single readings can be large or run the other way.
Assay: Primary qHTS for delayed death inhibitors of the malarial parasite plastid, 48 hour incubation
Conditions: P. falciparum luciferase growth in erythrocytes; series mostly up to 28.7 µM
How it was run: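 Luminescence readout; reporter = integrated firefly luciferase in P. falciparum. RBC culture at 2% hematocrit, 0.1% parasitemia final, 37 C/5% CO2; decreased signal taken as growth inhibition.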
For CC(C)N(Cc1nnc(-c2ccccc2Br)o1)C(=O)c1cc(Cl)nc2ccccc12, the Potency was 9.28 µM (active). In the case of Cc1ccc(Oc2nc3ccccc3n3c(C)nnc23)cc1, the Potency is reported as “inactive”. With CN(C)CCSc1nc(N)c2c3c(sc2n1)COC(C)(C)C3 the Potency was “inactive”. In the case of c1cnc(N2CCN(c3ccc4ccccc4n3)CC2)nc1, the Potency is reported as “inactive”. For CCCCN(CCCC)CCC(O)c1cc2c(Cl)cc(Cl)cc2c2cc(C(F)(F)F)ccc12 (stereo not drawn), the Potency was 3.2 nM (active) and 4.1 nM (active). For COc1cc(F)c(C2=CC(=O)CC(C)(C)C2)cc1F, the Potency was “inactive”. In the case of Cc1cccc(-c2c(NC(=O)c3ccco3)oc3ccc(Cl)cc3c2=O)c1, the Potency is reported as “inactive”. In the case of O=S(=O)(c1cccc(-c2nnc3n2CCCCC3)c1)N1CCOCC1, the Potency is reported as “inactive”. In the case of C=CCSc1ccc(S(=O)(=O)N2CCN(C)CC2)cn1, the Potency is reported as “inactive”. With Cc1cccc(C)c1NC(=O)CSc1nnc(-c2ccccc2)n1Cc1ccc2c(c1)OCO2 the Potency was “inactive”. For Cc1ccc(NC(=O)C2CCCN(S(=O)(=O)c3c(C)noc3C)C2)c(C)c1 (stereo not drawn), the Potency was “inactive”. In the case of CCN(CC)C(CNC(=O)CSc1nnnn1-c1cccc(F)c1)c1ccco1 (stereo not drawn), the Potency is reported as “inactive”. For CCN(CC)C(=O)c1sc2nc(-c3ccccc3)ccc2c1N, the Potency was “inactive”. For O=C(NCc1cccnc1)c1cn(-c2ccccc2)nc1-c1cccs1, the Potency was “inactive”. With C[n+]1ccccc1C1CCCC/C1=N\Nc1ccc([N+](=O)[O-])cc1[N+](=O)[O-] (stereo not drawn) the Potency was 3.7 µM (active). For Cn1nc(-c2ccccc2)c2cc([N+](=O)[O-])ccc21, the Potency was “inactive”. With CC(C)(C)C(=O)Cn1c(NCCO)nc2ccccc21 the Potency was “inactive”. With Cc1c(Cl)cccc1NC(=O)CSc1ccc(-c2cccnc2)nn1 the Potency was “inactive”. With CCOC(=O)C1(CCOC)CCN(Cc2cc3ccccc3s2)CC1 the Potency was “inactive”. In the case of Cc1ccc(CNS(=O)(=O)c2ccc3c(c2)N(C)CCO3)cc1, the Potency is reported as “inactive”. In the case of Nn1c(SCC(=O)Nc2nccs2)nnc1-c1ccco1, the Potency is reported as “inactive”. In the case of O=C(CCc1nnc(Cc2ccc3c(c2)OCO3)o1)NCCc1ccccc1Cl, the Potency is reported as “inactive”. For CC(C)N(Cc1nnc(-c2ccc(Cl)cc2)o1)C(=O)C1=COCCO1, the Potency was “inactive”. For Cc1ccc(NC(=O)C2CC(=O)N(c3ccc4c(c3)OCCO4)C2)cc1S(=O)(=O)N1CCCCCC1 (stereo not drawn), the Potency was 11.7 µM (active). In the case of CCOc1ccc(C(=O)COC(=O)c2ccc(-n3cnnn3)cc2)cc1, the Potency is reported as “inactive”. In the case of CCn1ccnc1CN(C)C(=O)c1cc(COc2ccc(-n3cncn3)cc2)on1, the Potency is reported as “inactive”. For Cc1cc(C)cc(NC(=O)COc2coc(CN3CCN(c4ccccc4)CC3)cc2=O)c1, the Potency was 13.1 µM (active). With CC(C)c1ccc(/C=C2\NC(=O)NC2=O)cc1 the Potency was “inactive”. For COCCCNC(=O)C1CC(=O)N(CCc2ccc(F)cc2)C1 (stereo not drawn), the Potency was “inactive”. For Cc1cc(C)cc(NC(=O)C2CCCN2S(=O)(=O)c2cccc3cccnc23)c1 (stereo not drawn), the Potency was “inactive”. With Cc1ccc(S(=O)(=O)Cn2nnnc2CN2CCN(Cc3ccc4c(c3)OCO4)CC2)cc1 the Potency was “inactive”. In the case of O=C(CN1CCN(S(=O)(=O)c2ccc(Br)cc2)CC1)Nc1ccccc1C(=O)c1ccccc1, the Potency is reported as 13.1 µM (active). For CC1=NCCN1S(=O)(=O)c1cccc([N+](=O)[O-])c1, the Potency was “inactive”. With CCN(CC)S(=O)(=O)c1cc(C(=O)Nc2cc(S(=O)(=O)N3CCOCC3)ccc2N2CCCC2)ccc1F the Potency was 7.38 µM (active). For CCn1c2ccccc2c2cc(NC(=O)COC(=O)c3cc(S(=O)(=O)N4CCCCC4)ccc3Cl)ccc21, the Potency was “inactive”. With COc1ccccc1CNC(=O)CN1CCC(n2cnc3cc(F)ccc32)CC1 the Potency was 10.4 µM (active). For COc1cc(C2NC(=O)NC(c3ccccc3)=C2C(C)=O)c(Br)cc1OCC(N)=O (stereo not drawn), the Potency was “inactive”. With Cc1onc(-c2c(F)cccc2Cl)c1C(=O)N(C)CC(=O)Nc1cccc(F)c1 the Potency was “inactive”. For CCOC(=O)C1CCN(C(=O)CC2C(=O)N(Cc3ccccc3)C(C)c3nc4ccccc4n32)CC1 (stereo not drawn), the Potency was 7.38 µM (active). With CC(=O)NCCn1c(SCC(=O)Nc2ccc(C)cc2)nc2ccccc2c1=O the Potency was “inactive”. For Cc1cccc(-n2c(C)cc(/C=N/NC(N)=S)c2C)c1, the Potency was “inactive”. With COC(=O)C1CCCCN1C(=O)c1ccc(OC2CCN(C(C)=O)CC2)c(OC)c1 (stereo not drawn) the Potency was “inactive”. For O=C(CCc1c[nH]c2ccccc12)NCCOc1ccccc1, the Potency was “inactive”. For Cc1nn(C)cc1CNC(=O)Nc1ccc(Cl)cc1, the Potency was “inactive”. With COc1ccc(NS(=O)(=O)c2cc(NC(=O)C3CCCCC3)ccc2N2CCOCC2)cc1 the Potency was 10.4 µM (active). With Clc1ccc(CSc2nnc3c(n2)[nH]c2ccccc23)cc1 the Potency was 5.22 µM (active). In the case of CC(=O)N1c2ccc(S(=O)(=O)N(C)CC(=O)N(C)Cc3ccccc3)cc2CC1C (stereo not drawn), the Potency is reported as “inactive”. For CC(C)=CCN1CCN(Cc2cc3ccccc3[nH]2)CC1CCO (stereo not drawn), the Potency was “inactive”. In the case of COc1ccc(CC(=O)NC2CCSc3ccccc32)cc1OC (stereo not drawn), the Potency is reported as “inactive”. With COc1ccc(-c2c3c(=O)n(C)c(=O)n(C)c3cn2NC(C)=O)cc1 the Potency was “inactive”. For Cn1c(CC(=O)Nc2ccc(F)cc2)nnc1SCC(=O)NC1CCCCC1, the Potency was “inactive”. With COc1ccc(/C=N/NC(=O)c2ccccc2)cc1OS(=O)(=O)c1ccccc1 the Potency was 9.28 µM (active). For COc1ccc2oc(=O)c(C(=O)N3CCN(c4ccccc4F)CC3)cc2c1, the Potency was “inactive”.

— PubChem BioAssay AID504832 (National Center for Advancing Translational Sciences (NCATS), 2011)
Potency is the fitted concentration of half-maximal effect.
